{
  "source": "PubChem BioAssay (NCI)",
  "note": "Compounds without any hit were thinned out: in the full panel of roughly 83,000, 20% have a hit.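 48-hour exposure, single concentration, 96-well plates; percent growth endpoint where 0 means no net growth. Active: below 10.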 The source made the active and inactive calls.",
  "data": [
    {"system": "HCT-15 colon", "assay": "NCI-60 one-dose screen, 48 h (100 = growth as untreated, 0 = no growth, -100 = all killed)", "conditions": "10 µM", "values": [
      {"compound": "CCc1ccc(-c2ccc(-n3nc(C)c4c(N)nc(Cc5ccccc5)nc43)cc2)cc1", "growth": "60.6% (inactive)"},
      {"compound": "O=[N+]([O-])c1ccc2ncccc2c1Cl", "growth": "13.2% (inactive)"},
      {"compound": "Cc1ccc(-n2nnnc2N)c(C)c1", "growth": "106% (inactive)"},
      {"compound": "Oc1ccc(-c2[nH]c3ccccc3c2-c2nc3ccccc3o2)cc1", "growth": "25.4% (inactive)"},
      {"compound": "CCc1ccc(C2=NN(c3ccc(S(C)(=O)=O)cc3)C(=O)CC2)cc1", "growth": "22.1% (inactive)"},
      {"compound": "COc1ccc(-c2nn(-c3cccc(Cl)c3)cc2-c2c(C#N)c(=O)n3[nH]c(-c4ccc(C)cc4)nc3c2C#N)cc1", "growth": "65.2% (inactive)"},
      {"compound": "O=C1c2ccccc2C(=O)c2c1ccc(C(Br)Br)c2[N+](=O)[O-]", "growth": "38.3% (inactive)"},
      {"compound": "CCOC(=O)CC(S(=O)(=O)c1ccccc1)S(=O)(=O)c1ccccc1", "growth": "93.4% (inactive)"},
      {"compound": "CC(=O)Nc1ccc(S(=O)(=O)c2ccnc3cc(Cl)ccc23)cc1", "growth": "63.8% (inactive)"},
      {"compound": "O=C(Nc1cc([N+](=O)[O-])c2[nH]c(=O)c3ccccc3c2c1)C(F)(F)F", "growth": "81% (inactive)"},
      {"compound": "COc1cc2c(cc1NC(=O)C(F)(F)F)-c1ccc(NC(=O)C(F)(F)F)cc1C2", "growth": "106% (inactive)"},
      {"compound": "COc1ccc(/C(C#N)=C/c2cccc(OC)c2OC)cc1", "growth": "68.1% (inactive)"},
      {"compound": "C/C(=C/CCC(C)[C@@H]1CC[C@]2(C)C3=C(CC[C@@]12C)[C@@]1(C)CCC(=O)C(C)(C)[C@@H]1CC3)C(=O)O", "note": "(some centres undefined)", "growth": "-66.6% (active)"},
      {"compound": "N#CC1=CC2CN(Cc3ccccc3)C1C1C(=O)N(c3ccccc3)C(=O)C21", "note": "(centres undefined)", "growth": "96.5% (inactive)"}
    ]}
  ]
}
